Laboratory results: PubChem BioAssay (NCI)
This is part of a sample that, as a whole, favours compounds with a hit. Of some 79,000 tested, about 15% had one in any assay. Unmarked numbers belong to inactive results. Activity calls are given as the source filed them. Rule as the data show it: active = growth inhibition above about 70%; inactive = the rest.

Assays:
[1] = NCI Yeast Anticancer Drug Screen. Data for the rad50 strain (AID 155);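 also: 0% = growth of vehicle-only cultures of the same strain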; conditions: S. cerevisiae rad50 strain growth inhibition; at 50.0 µM; hits give high values
In short: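 Compounds were tested on a yeast strain with an engineered DNA damage repair alteration; the reported value is growth inhibition normalised to vehicle treatment.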

[2] = NCI Yeast Anticancer Drug Screen. Data for the mec2-1 strain (AID 157); conditions: S. cerevisiae mec2-1 strain, at 50.0 µM, hits give high values
In short: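 Test agents were screened against the mec2-1 yeast strain, with defined DNA repair or cell cycle alteration. Growth was scored as inhibition against vehicle-only controls.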

[3] = NCI Yeast Anticancer Drug Screen. Data for the sgs1 mgt1 strain (AID 161);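 also: 0% = growth of cultures given vehicle only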; conditions: S. cerevisiae sgs1 mgt1 strain, at 50.0 µM, hits give high values
In short: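 Test agents were incubated with a DNA-repair-mutant yeast strain. Growth was then read and compared against vehicle-treated controls.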

[4] = NCI Yeast Anticancer Drug Screen. Data for the cln2 rad14 strain (AID 165);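 also: 0% = growth equal to vehicle treated cultures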; conditions: S. cerevisiae cln2 rad14 strain, at 50.0 µM, hits give high values
In short: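 Growth of compound-exposed yeast (cln2 rad14 genotype) measured and expressed as inhibition relative to vehicle.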

[5] = NCI Yeast Anticancer Drug Screen. Data for the bub3 strain (AID 167); conditions: S. cerevisiae bub3 mutant strain, at 50.0 µM, hits give high values
In short: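 Growth of a checkpoint-deficient yeast mutant is measured after compound exposure. Values represent inhibition relative to vehicle.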

[6] = NCI Yeast Anticancer Drug Screen. Data for the mlh1 rad18 strain (AID 175); conditions: S. cerevisiae mlh1 rad18 strain growth inhibition; at 50.0 µM; hits give high values
In short: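 In this whole-cell yeast screen, a strain with altered DNA damage repair is challenged with compound, and its growth is measured against matched vehicle-treated controls.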

Structure (SMILES)	growth inhibition [1]	growth inhibition [2]	growth inhibition [3]	growth inhibition [4]	growth inhibition [5]	growth inhibition [6]
Clc1ccc(C2OCCO2)cc1	12.2%	3.95%	11.2%	3.35%	-0.35%	14.3%
CC(C)CC(N)C(=O)NC(Cc1c[nH]c2ccccc12)C(N)=O (stereo unspecified)	-8.85%	3.35%	18.1%	-2.4%	22.4%	10.5%
CCNCCN(CC)CC	-12.7%	-5.75%	-21.1%	6.1%	0%	-17.4%
N=C1N=C(N)C(CCCOc2cc(Cl)ccc2Cl)(CCCOc2cc(Cl)ccc2Cl)C(N)=N1	99% (active)	95.5% (active)	97.4% (active)	98.5% (active)	98.9% (active)	98% (active)
O=C(O)C(CCS)(c1ccccc1)c1ccccc1	17.2%	-5.7%	0.3%	20.2%	2.15%	2%
CCN(CC)c1c(C)nnn1C1OC(COC(C)=O)C(OC(C)=O)C(OC(C)=O)C1OC(C)=O (stereo unspecified)	-0.8%	-10.9%	-19.9%	3.15%	11.8%	-12%
O=C(O)c1c(O)ccc(O)c1C(=O)O	-38.5%	-30.8%	-29.7%	-21.1%	-8.8%	-11.2%
COc1ccc(-c2nc(N)nc(-c3cc(C)ccc3O)c2Cl)cc1	12.7%	-0.45%	5.3%	17.4%	6.5%	12.6%
O=C(NN1C(=O)c2cccc3cccc(c23)C1=O)NN1C(=O)c2cccc3cccc(c23)C1=O	98.2% (active)	99.4% (active)	98.2% (active)	99.5% (active)	99.2% (active)	99% (active)
O=C(O)CCc1nc2c(n1-c1ccccc1)C(=O)c1ccccc1C2=O	38.2%	20.5%	34.6%	34.3%	37.6%	34.2%
CCCC(SCCO)C(CC)CSCCO (stereo unspecified)	-16.8%	-9.55%	2.65%	-14.5%	13.1%	5.7%
O=C(N/N=C\c1ccncc1)Nc1ccc(N=Nc2ccccc2)cc1	13.2%	6.05%	17.6%	-2.6%	5.9%	19.6%
O=C1CSC(c2c[nH]c3ccccc23)N1c1cccc([N+](=O)[O-])c1 (stereo unspecified)	-61.2%	-39.5%	-59.9%	-0.7%	-59%	-39%
CO/C(=N\N=C\c1cccc(C(F)(F)F)c1)c1ccncc1	27.3%	6.4%	-2.2%	-6.05%	5.1%	12.2%
O=C(c1ccccc1)C12CCC3CC(CC(C3)C1)C2	-18.1%	8.25%	11.5%	6.05%	16.4%	9.65%
O=[N+]([O-])c1ccc(S(=O)(=O)c2ccc(N=Cc3ccc(C=Nc4ccc(S(=O)(=O)c5ccc([N+](=O)[O-])cc5)cc4)cc3)cc2)cc1	6.85%	3.25%	1.15%	-5.45%	-4.55%	-5.85%
CCN1C(=O)C(N=[N+]=[N-])(c2ccccc2)C(=O)c2ccccc21 (stereo unspecified)	10.5%	-8.5%	-16.7%	6.6%	2.45%	0.65%
CC(C)(C)OC(=O)NC(C)(C)C(=O)NCCC(=O)O	0%	-70%	-1.8%	3.35%	-15.2%	-13.5%
COC(=O)C1CC(=O)c2cc(OC)ccc2C1 (stereo unspecified)	-1.85%	2.8%	-7.7%	6.05%	-7.75%	-27.1%
CC(NCCOc1ccccc1)c1ccccc1 (stereo unspecified)	9.1%	33.4%	3.2%	10.7%	-0.75%	9.25%
COc1c(OC)c(C(C)C)c2c(c1C(=O)O)C(=O)OC2=O	-5.6%	10.9%	11.2%	-14.9%	-7.5%	-7.75%

Structure (SMILES)	growth inhibition [1]	growth inhibition [2]	growth inhibition [3]	growth inhibition [4]	growth inhibition [5]	growth inhibition [6]
C/C(=N\N)c1ccc(-c2ccccc2)cc1	10.6%	8.9%	6.45%	-32.8%	-30.7%	-5.4%
COc1cccc(/C=C/c2cc3c(cc2Br)OCO3)c1	3.3%	-3.35%	2.55%	3.65%	1.9%	-6.3%
Cc1cc(C2(c3cc(C)c(O)c4ncccc34)OC(=O)c3ccccc32)c2cccnc2c1O	84.6% (active)	85.5% (active)	50.6%	44%	66%	87.5% (active)
C/C(=C\CNc1ncnc2c1ncn2CCC(=O)OC(C)(C)C)CO	-12.3%	-8.7%	-49.1%	13.1%	5.6%	-17.6%
CCCCCCCCC/C=C1\CCC(CN2CCOCC2)C1=O (stereo unspecified)	89% (active)	92.8% (active)	90.3% (active)	89.6% (active)	88.8% (active)	88% (active)
OC1CCC(C2C3CCCCC3C3CCCCC3C2C2CCC(O)CC2)CC1 (stereo unspecified)	94.7% (active)	98.5% (active)	92.5% (active)	97.9% (active)	97.2% (active)	96.8% (active)
O=C(NCc1cccs1)OC1CC2CCC1C2 (stereo unspecified)	1.6%	-7.45%	10.8%	-14.8%	-8%	20.4%
O=C(O)/C=C/C(=O)Nc1ccc(C(=O)O)cc1	22.9%	-27.3%	10.2%	7.6%	-20.9%	-3.7%
COC1CC(OC2C(C)OC(OC3C(C)OC(OC4C(C)OC(O[C@H]5CC[C@@]6(C)C(=CC[C@]7(O)[C@@H]6C[C@@H](OC(=O)/C=C/c6ccccc6)[C@@]6(C)[C@]7(O)CC[C@@]6(O)C(C)=O)C5)CC4OC)CC3OC)CC2OC)OC(C)C1O (stereo partly specified)	31%	19.2%	5.35%	25.9%	7.15%	-27.6%
O=C(O)/C=C/C(=O)Nc1cc2c(cc1Br)-c1ccccc1C2O (stereo unspecified)	-2.75%	12.5%	14.3%	14.1%	1.25%	34%
CCOC(=O)C(C=C(C)C)(CC)C(=O)OCC	2.5%	-17%	-5.7%	-4.55%	-17.1%	-21.9%
COc1ccccc1NC(=O)c1nc2ccc([N+](=O)[O-])cc2nc1C	21.4%	19.1%	1.65%	15.4%	33.9%	20.4%
CC(=O)Nc1nnc(S(C)(=O)=O)s1	-29.6%	-29%	-55.6%	7.25%	-36.9%	-33%
CCOC(=O)NC(=O)c1cn(CC(=O)NCC(=O)NCC(=O)N2CCN(CCn3c(C)nc(C(N)=O)c3N)CC2)c(=O)[nH]c1=O	12.8%	8.9%	5.25%	-18.8%	2.75%	-4.85%
CC1=NCCN1CCN	20.6%	-17.2%	23.8%	12.9%	13.6%	23.6%
CC(=O)OCC(OC(C)=O)C(OC(C)=O)C(OC(C)=O)C(O)CO (stereo unspecified)	-0.55%	18.8%	15.4%	-6%	24.6%	-4.45%
Cc1cc(C(F)(F)F)cc(-n2nc(NS(=O)(=O)c3cc(C)c(Cl)cc3S)nc2N)n1	13.1%	10.1%	15.4%	-2.9%	4.5%	33.5%
O=C(O)CNc1cc(-c2ccccc2)nc(NCC(=O)O)n1	-53.7%	-12.3%	4.45%	17.8%	-29.1%	25.4%
CN(C)S(=O)(=O)c1cccc2ccccc12	3.35%	7.85%	-7.35%	-6.9%	2.45%	-8.65%
CN(C)c1ccc(/C=c2\sc3nnc(Cc4ccccc4)n3c2=O)cc1	-7.8%	-13.6%	-0.25%	11.1%	11.1%	1.35%
